Measurements: publication PMC4336329 (PLoS ONE, 2015)
Screen size: about 310,000 compounds; about 2,200 (0.71%) showed an effect of 50% or more. Effects have a minus sign here. The sample holds strong results, similar compounds and a random draw of the others, so the mix is not that of the screen.

What follows are molecules tested against human ether-à-go-go-related gene (hERG) potassium channel (human, UniProt Q12809) (assay: primary screen, population patch clamp on CHO cells stably expressing hERG; higher = less effect of the substance).
Sequence of human ether-à-go-go-related gene (hERG) potassium channel (Q12809 whole entry, looked up): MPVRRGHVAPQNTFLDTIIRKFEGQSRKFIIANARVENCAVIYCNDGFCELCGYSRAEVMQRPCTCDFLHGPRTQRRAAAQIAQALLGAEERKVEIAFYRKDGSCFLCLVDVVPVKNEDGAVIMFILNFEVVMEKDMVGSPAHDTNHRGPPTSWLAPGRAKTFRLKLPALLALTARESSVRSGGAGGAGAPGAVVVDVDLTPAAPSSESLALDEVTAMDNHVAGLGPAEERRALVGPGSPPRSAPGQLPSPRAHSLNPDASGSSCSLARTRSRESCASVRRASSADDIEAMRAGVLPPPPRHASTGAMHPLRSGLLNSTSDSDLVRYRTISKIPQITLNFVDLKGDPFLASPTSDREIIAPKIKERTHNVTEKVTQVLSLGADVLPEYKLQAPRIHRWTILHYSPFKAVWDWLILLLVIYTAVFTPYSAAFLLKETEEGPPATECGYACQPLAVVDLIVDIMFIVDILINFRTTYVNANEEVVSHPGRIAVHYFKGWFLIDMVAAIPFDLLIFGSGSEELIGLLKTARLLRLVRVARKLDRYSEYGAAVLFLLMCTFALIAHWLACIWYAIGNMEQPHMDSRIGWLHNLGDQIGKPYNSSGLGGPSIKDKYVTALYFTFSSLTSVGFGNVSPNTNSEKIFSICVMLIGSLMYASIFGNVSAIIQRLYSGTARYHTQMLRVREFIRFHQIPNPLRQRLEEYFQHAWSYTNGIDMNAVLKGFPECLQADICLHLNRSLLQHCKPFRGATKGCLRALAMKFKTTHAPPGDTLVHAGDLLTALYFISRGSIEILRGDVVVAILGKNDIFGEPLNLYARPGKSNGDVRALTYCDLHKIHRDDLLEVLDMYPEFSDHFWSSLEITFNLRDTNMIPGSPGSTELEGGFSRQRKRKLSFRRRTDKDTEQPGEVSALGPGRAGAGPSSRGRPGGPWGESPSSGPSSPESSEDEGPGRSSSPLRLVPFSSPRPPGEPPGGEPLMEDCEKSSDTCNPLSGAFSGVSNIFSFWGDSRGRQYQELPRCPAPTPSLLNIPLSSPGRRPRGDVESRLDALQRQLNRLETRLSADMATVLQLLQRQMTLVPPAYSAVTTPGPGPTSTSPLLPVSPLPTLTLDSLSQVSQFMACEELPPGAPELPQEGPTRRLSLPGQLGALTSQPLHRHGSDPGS

Structure (SMILES)	hERG current change (%, negative = inhibition) at 1uM [%]
CCN(c1ccccc1)c1nc(=O)c2cccnc2s1	5.88
O=C(c1cc(COc2ccc3ncccc3c2)on1)N1CCCC1	13.5
CC(C)OCCCn1c(=N)c(S(=O)(=O)c2ccccc2)cc2c(=O)n3ccccc3nc21	-0.118
COc1cc(/C=N/Nc2nc3ccccc3[nH]2)cc(Br)c1OCC(=O)N(C)C	0.153
COc1cc(C)ccc1OCCCOc1ccccc1Br	12.3
O=C(CSc1nc(=O)n2ccccc2n1)N1CCC(Cc2ccccc2)CC1	-27.4
COC(=O)c1cc2occc2n1CC(=O)Nc1ccc(OC)c(OC)c1OC	11.1
Cc1cccc(OCC(O)Cn2c(=N)n(Cc3ccccc3)c3ccccc32)c1.Cl (stereo not shown)	-16.4
Cc1ccc(S(=O)(=O)c2c(C)nn(-c3ccccc3)c2OC(=O)c2ccco2)cc1	5.81
CSCc1nnc2n1-c1ccc(Cl)cc1C(c1ccccc1)=NC2	4.89
Cc1ccc(C(=O)N/C(=C\c2cccs2)C(=O)N2CCN(C)CC2)cc1C	-77.2
Cc1ccccc1OCC(=O)N1CCC2(CC1)CC(=O)c1ccccc1O2	-10.3
Cc1ccc(OCC(=O)N2CCCC(N3CCN(c4ccc(F)cc4)CC3)C2)cc1 (stereo not shown)	-90.2
CCCn1c(N)c(C(=O)CN(C)CC(=O)Nc2cccc(F)c2)c(=O)[nH]c1=O	-73.1
CC(=O)Nc1cccc(NC(=O)CSc2nnc3ccc(-c4cccnc4)nn23)c1	13.1
O=C(N/C(=C/c1ccccc1)C(=O)N1CCCCC1)c1ccc(Br)o1	-0.572
COc1ccc(CN2CCCC(C(=O)c3ccc(SC)cc3)C2)cc1Cn1cccn1 (stereo not shown)	-68.5
CCOc1ccccc1N1CCN(C(=O)c2cccc(S(=O)(=O)N3CCOCC3)c2)CC1	10.8
COc1cc(Cl)c(C)cc1NC(=O)CSc1sc2c(O)cc(=O)[nH]c2c1C#N	18.7
COc1ccc(Nc2nc(C)nc3c2nnn3Cc2ccccc2)cc1OC	4.84
COc1ccc(CN2CCCN(S(=O)(=O)c3ccc(Br)cc3)CC2)cc1	-75.6
CC(=O)N1CCN(c2nc(-c3ccco3)c3c(c2C#N)CC(C)(C)SC3)CC1	7.62

Structure (SMILES)	hERG current change (%, negative = inhibition) at 1uM [%]
COC(=O)c1cc(S(=O)(=O)NCC2CCN(Cc3ccc(F)cc3)CC2)c[nH]1	7.24
O=C(O)c1cncc(Br)c1	8.7
CC(C)CN(C(=O)COC(=O)c1cnc(Cl)c(Cl)c1)c1c(N)n(Cc2ccccc2)c(=O)[nH]c1=O	8.68
CCC(C)(C(=O)NC1CCCCC1)N(CC1CCCO1)C(=O)c1ccccn1 (stereo not shown)	-80.8
C/C(=N\O)C(C)(C)Nc1ccc(Cl)cc1	10.9
Cc1[nH]c2ccccc2c1/C=C/c1nc2ccccc2c(=O)n1-c1cccc([N+](=O)[O-])c1	8.08
CCOC(=O)c1cnc2ccc(OC)cc2c1NCCN1CCOCC1	-13.3
CCCCn1nnc(NC(=O)C(c2ccccc2)c2ccccc2)n1	11.2
CCN1CCN(CCCNC(=O)CCc2nc(-c3ccc(OC)cc3)no2)CC1	6.54
O=Cc1cc([N+](=O)[O-])ccc1N1CCN(Cc2ccc3c(c2)OCO3)CC1	-66.7
O=C(NCc1ccncc1)/C(=C/c1cccc([N+](=O)[O-])c1)NC(=O)c1ccccc1	-31.2
CCn1c(=N)n(CC(O)COc2ccc(C)cc2)c2ccccc21.Cl (stereo not shown)	-16.8
COc1ccc(C(=O)NCc2nnc(SCC(=O)NCc3ccco3)o2)cc1OC	14.2
COc1ccc([N+](=O)[O-])cc1N(CC(=O)Nc1ccccc1C(=O)N1CCOCC1)S(C)(=O)=O	4.57
COc1ccc(CCNC(=O)c2cc3c(=O)n4ccccc4nc3n(CCN3CCOCC3)c2=N)cc1	-82
CCn1nccc1C(=O)Nc1nc2ccccc2n1CCN1CCCCC1	-11.2
O=S(=O)(NCCN1CCCC1)c1ccc(Br)cc1	3.89
COc1ccc(/C=C/c2cc(=O)c3cc(Cl)ccc3o2)cc1	9.88
CCCCCC(=O)N1CCN(CCN=CC2=C(O)CC(c3ccc(OC)cc3)CC2=O)CC1 (stereo not shown)	-54.5
COC(=O)Nc1ccc(S(=O)(=O)N2CCCC(C(=O)N3CCN(C)CC3)C2)cc1 (stereo not shown)	7.31
CCCC(O)(CCN1CCOCC1)c1ccc(Cl)cc1 (stereo not shown)	6.26
Cc1cc(Oc2ccc(-c3ccccc3)cc2)nc(N2CCOCC2)n1	2.61

Structure (SMILES)	hERG current change (%, negative = inhibition) at 1uM [%]
CCCCn1c(=N)n(CC(O)COc2ccccc2)c2ccccc21 (stereo not shown)	-68
CN1/C(=C\C=Nc2ccccc2)C(C)(C)c2ccccc21	-65
COCCNC(=O)c1cccc(OC2CCN(Cc3ccc(F)c(OC)c3)CC2)c1	4.26
O=C1c2ccccc2C(=O)N1/N=C/c1ccc(O)c(O)c1	13.9
CS(=O)(=O)N1CCN(C(=O)c2ccc(-c3ccccc3)cc2)CC1	9.18
CC(=O)NC(NC(C)=O)c1ccc(Br)cc1	-1.9
Cc1ncc(CSc2ccc(Cl)cc2)c(CO)c1O	12.9
CCN1CCN(CCc2nc3cc([N+](=O)[O-])ccc3n2C)CC1	-1.88
COc1ccc(N2CCN(C(=O)c3ccccc3)CC2)c([N+](=O)[O-])c1	-33.8
Cc1ccc(CNS(=O)(=O)c2ccc3c(c2)C(C)(C)C(=O)N3C)cc1	7.06
COCCOc1nc2ccccc2nc1C	6.8
O=C(O)C(=O)O.O=[N+]([O-])c1ccc(S(=O)(=O)N2CCN(C3CCN(Cc4ccccc4)CC3)CC2)cc1	-78.1
CN(C)CCCN(C(=O)c1cccs1)c1nc(-c2ccccc2)cs1	-50.7
COc1ccc(COC(=O)c2ccc(C)c(S(=O)(=O)N3CCOCC3)c2)cc1F	16
COc1ccc(-c2coc3c(CN4CCCCC4)c(O)c(CN4CCCCC4)c(O)c3c2=O)cc1	-88
CC(=O)Nc1ccc2oc(C)nc2c1	22.4
C(=C\CSc1nnnn1-c1ccccc1)/CSc1nnnn1-c1ccccc1	0.568
CSC1=NP(=S)(SC)N2CCCC2=C1C#N (stereo not shown)	6.13
Cc1ccc2cc(CN(CCN3CCCC3)C(=O)Nc3ccc(F)cc3)c(=O)[nH]c2c1C	-8.93
CNC(C)Cc1ccccc1Sc1ccc(O)cc1.Cl (stereo not shown)	-21.1
COc1ccc(-n2c(Cc3cccn3C)nnc2SCC(=O)Nc2ccccc2OC)cc1	-4.23
O=C(NCc1ccco1)c1cc2n(n1)C(C(F)(F)F)CC(c1ccc(F)cc1)N2 (stereo not shown)	-4.18

Structure (SMILES)	hERG current change (%, negative = inhibition) at 1uM [%]
Cc1ccc(/C=C2/C(=O)NC(=O)N(C)C2=O)cc1	7.48
Nc1cccc2c1C(=O)N(C(=O)c1cccc(S(=O)(=O)N3CCCC3)c1)C2=O	12.5
COc1ccc(NC(=S)N2CCN(c3ccc([N+](=O)[O-])cc3)CC2)cc1OC	-82.2
O=S(=O)(Nc1cc(S(=O)(=O)N2CCOCC2)ccc1N1CCOCC1)c1ccc2c(c1)OCCO2	28.4
COc1ccc(CNC(=O)CSc2nnc3c(n2)[nH]c2ccc(OC)cc23)cc1	11.1
Cc1ccccc1C(=O)Nc1ccnn1C1CCN(Cc2cnn(C)c2)CC1	-1.26
Cc1onc(-c2c(Cl)cccc2Cl)c1C(=O)Nc1ccc(Cl)cn1	11.3
CC(C)Oc1ccc(C(=O)NC2CCN(Cc3ccccc3)CC2)cc1	-21
Cc1ccc(-c2cc(C(=O)Nc3cccnc3)c3ccccc3n2)s1	12.1
CCCn1c2ccccc2c2cnn(CC(=O)NC3CCCC(C)C3C)c(=O)c21 (stereo not shown)	11.4
COc1ccc(C2c3c(ccc4ccccc34)Oc3ncn4nc(Cc5ccc(OC)c(OC)c5)nc4c32)cc1 (stereo not shown)	2.05
COc1cc(NC(=O)CSc2ncnc3scc(-c4ccccc4)c23)c(C(=O)O)cc1OC	11.2
CCN(CC)C(=O)CSc1nc2c(sc(=S)n2Cc2ccco2)c(=O)n1-c1ccccc1	5.26
Cc1ccccc1CC1CCN(CCCNC(=O)Nc2ccccc2)CC1	-34.1
Cl.NS(=O)(=O)c1ccc(CCNCc2cc(Br)ccc2OCc2ccccc2)cc1	-44.9
Cc1ccc(NC(=O)COC(=O)Cn2cnc3c2c(=O)n(C)c(=O)n3C)c(Cl)c1	13.3
Cc1ccc(S(=O)(=O)N(CC(=O)NCc2ccncc2)Cc2ccc(F)cc2)cc1	-75
COc1ccccc1C1CCN(Cc2ccccc2)CC1	8.45
CCCOc1ccc(N2CC(C(=O)Nc3ccccc3C(=O)NCc3ccco3)CC2=O)cc1 (stereo not shown)	-29.5
